Lassa entry inh: qHTS for Inhibitors of binding or entry into cells for Lassa Virus; Lassa virus pseudotype entry inhibition, cell reporter; Potency, µM (doses to about 37.9 µM), for the others: top-dose activity change, negative = inhibition, hits mostly inhibitors; actives 1.2% (n = 300,000); calls by dose curve; tested in HEK293 cells; note: potency is the fitted concentration of half-maximal effect; nearly all actives have a fitted effect of over 50% in size
HCV inh: qHTS Assay for Inhibitors of Hepatitis C Virus (HCV). AID 651820, 2012. Potency, µM (series often up to 41.8 µM), inactives show at the highest dose activity change, negative = inhibition, actives largely listed as inhibitors. actives 3.4% (n = 340,000). Huh7.5.1 HCVcc-Cre infection, luciferase reporter, 44 h; note: potency is the fitted concentration of half-maximal effect
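Luciferase read-out (15 sec integration) after a 15 min room-temperature substrate step quantifies HCVcc-Cre infection. Cells, 1,000 per well, had compound added 4 h post-plating, then virus at ~0.5 moi, and were cultured 44 h.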
HCMV antiviral: qHTS Assay for inhibitors of the human cytomegalovirus (HCMV) | actives 4.5% (n = 410,000) | activity change, negative = inhibition, % at 57.5 µM | HFF cells, HCMV-luciferase reporter, 72 h; stronger effect = lower value | AID 1259415, 2018; in the data active = activity change below about -60%; inconclusive = no clear call, values can overlap the other calls; inactive = above about -39%
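Two-dose cell screen: HFF monolayers treated with compounds and infected with luciferase-expressing HCMV at 1 PFU/cell, 72 h at 37C, then lysed for luciferase measurement.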
Pf growth 96h: Primary qHTS for delayed death inhibitors of the malarial parasite plastid, 96 hour incubation | P. falciparum luciferase reporter growth, 96 h | Potency, µM (series often up to 28.7 µM), for the others: at the top dose activity change, negative = inhibition, usual class: inhibitors | actives 6.9% (n = 320,000) | AID 504834, 2011; note: potency is the fitted concentration of half-maximal effect
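Luminescence readout: decreased luciferase signal marks inhibited growth of reporter-expressing P. falciparum in infected red cells (2% hematocrit, 0.05% parasitemia final), exposed to compound two generations (96 h, 37 C, 5% CO2).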
Pf growth 48h: Primary qHTS for delayed death inhibitors of the malarial parasite plastid, 48 hour incubation | P. falciparum luciferase growth in erythrocytes, 48 h | actives 5.9% (n = 310,000) | Potency, µM (top dose mostly 28.7 µM), inactives show at the highest dose activity change, negative = inhibition, hits mostly inhibitors; note: potency is the fitted concentration of half-maximal effect
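Parasite viability was followed by luminescence of a genomically integrated firefly luciferase. Cultures held 0.1% parasitemia at 2% hematocrit (final), incubated under 5% CO2 at 37 C.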
Marburg entry inh: qHTS for inhibitors of binding or entry into cells for Marburg Virus; Marburg virus pseudotyped entry inhibition, cell reporter; Potency, µM (series often up to 37.8 µM), inactives show top-dose activity change, negative = inhibition, most hits filed as inhibitors; actives 1.8% (n = 300,000); calls by dose curve; tested in HEK293 cells; note: potency is the fitted concentration of half-maximal effect
Active calls of the source: *; ? = inconclusive; . = no result shown; ! = not active in a repeat; [ ] = another dose, or the depositor's remark. In the library only some 14% were active in any assay of this set; here they are far more common. Unless noted, calls come from the whole dose curve; as a rule, active = well fitted inhibition curve with a large enough effect; inconclusive = small, poorly fitted or top-dose-only effect, or another doubt; inactive = no such curve, though single readings can be large or run the other way. % is set by controls: 0 for no effect and ±100 for the full control effect.

SMILES	Lassa entry inh	HCV inh	HCMV antiviral	Pf growth 96h	Pf growth 48h	Marburg entry inh
CCCCN(CC(O)COc1cccc(C)c1)CC(O)COc1cccc(C)c1 (stereo not drawn)	?	-20%	-23	1.9µM*	?	?
Cc1cc(C)c(NC(=O)CNC(=O)c2cc([N+](=O)[O-])ccc2N2CCOCC2)c(C)c1	?	25µM*	-4	2%	?	?
O=C(N1CCOCC1)N1CCc2ccccc21	.	8%	12	12µM*	64%	.
COc1ccc(Cc2nc(-c3cccc(C)c3)no2)cc1	?	-21%	73	15µM*	.	-2%[46.1 µM]
Cc1ccc(C(C)NC(=O)CSc2ccc(S(=O)(=O)N3CCOCC3)cn2)cc1C (stereo not drawn)	-15%	-4%	-25	?	12µM*	14%
COc1cc(C(=O)NC(c2ccc(Cl)cc2)c2cc(Cl)c3cccnc3c2O)cc(OC)c1OC (stereo not drawn)	?	.	-2	.	.	.
COc1ccc(-c2coc3cc(O)cc(O)c3c2=O)cc1	?	0%[8.37 µM]	6	79%	111%	?
CCOC(=O)CN1C(=O)C(Sc2n[nH]c(-c3ccc(O)cc3)n2)CCc2ccccc21 (stereo not drawn)	-5%	-16%	-13	?	.	?
Cc1ccc(-c2cc(C(=O)Nc3cccnc3)c3ccccc3n2)o1	7%	6%	115	4.7µM*	.	6%
O=C(CSc1nncs1)NNC(=O)c1ccco1	.	8%	0	-14%	-6%	.
COC(=O)C1=C(C)N(C)C(C)=C(C(=O)OC)C1c1ccccc1C	-2%	0%	-38	-3%	?	3%
CCOC(=O)[C@H]1[C@H]2COc3ccccc3[C@@H]2N2C(=O)c3cc(C)ccc3NC(=O)[C@@]12C	.	5%	-6	13µM*	?	.
CCN(CC)C(=O)c1cccc(NC(=O)c2ccc3c(=O)n4c(nc3c2)CCC4)c1	32%	-20%	-21	0%	?	12%
O=C(NN=C1CCN(Cc2ccccc2)CC1)c1ccccc1	3%	-7%	?	?	16%	-1%[46.1 µM]
O=C(Cn1cc(C(F)(F)F)ccc1=O)OCC(=O)c1ccc[nH]1	2%	27%	32	.	.	-7%
O=c1ccc(-c2ccc(S(=O)(=O)Nc3ccccc3Cl)o2)n[nH]1	.	13%	-29	-29%	?	.
CC(=O)c1cc(-c2ccccc2)n(CC(=O)NCc2ccccc2C)c1C	.	.	7	.	.	-11%[46.1 µM]
CN(C)CCOc1ccccc1Cc1ccccc1	-23%	-6%[8.37 µM]	-4	?	?	?
O=C(CCl)NN1C(=O)NC(c2ccccc2)(c2ccccc2)C1=O	?	?	-88*	?	?	?
Cc1ccc(NC(=O)CN2C(=O)CCn3nc(-c4cccn4C)cc32)cc1	19%[46.1 µM]	.	24	.	.	.
CC[C@@]12C(=O)N(c3cccc(C)c3)C(=O)N1[C@H](c1ccc(Br)cc1)[C@@H]1C(=O)N(C(C)(C)C)C(=O)[C@@H]12	.	-18%	-26	2.3µM*	3.3µM*	.
Cc1ccc(S(=O)(=O)CCSC(=N)N)cc1	?	10µM*	-40	3%	-6%	?
O=C(Nc1ccccc1)C1=C[C@H](c2csc3ccccc23)C[C@H](OCc2ccc(CO)cc2)O1	.	?	18	?	?	.
CC(C)COc1ccc(C(=O)NC(CC(C)C)C(=O)O)cc1 (stereo not drawn)	4%	24%	-6	7%	15%	27%
Clc1cccc(-c2cc3nc4c(c(N5CCN(c6cnccn6)CC5)n3n2)CCCC4)c1	25%	7%	-26	-20%	2.1µM*	27%
SMILES	Lassa entry inh	HCV inh	HCMV antiviral	Pf growth 96h	Pf growth 48h	Marburg entry inh
O=C(c1ccccc1)N1CCN(c2ccc([N+](=O)[O-])c(NCc3cccnc3)c2)CC1	-23%	?	-11	?	9.3µM*	?
CCc1ccc(N(C(=O)CCC(=O)Nc2cc(C)on2)C(C(=O)NC(C)(C)C)c2ccc(OC)cc2)cc1 (stereo not drawn)	-22%[46.1 µM]	?	?	12%	2.1µM*	?
O=C(CCCN1C(=O)/C(=C/c2ccco2)SC1=S)Nc1ccccc1C(=O)O	.	12%	-29	-6%	-11%	.
COc1cc2c(cc1OC)[C@@H]1O[C@](c3ccsc3)(C2)Oc2cc(C)n(-c3ccccc3)c(=O)c21	.	.	.	1.5µM*	2%[5.75 µM]	.
CC(=O)c1ccc(Nc2cc(C)nc3nc(Cc4ccccc4)nn23)cc1	-2%[46.1 µM]	.	3	.	.	6%[46.1 µM]
Cc1ccc2c(c1)nnn2C1CCN(S(=O)(=O)c2ccc(C(=O)O)cc2)CC1	-8%	34%	-67*	-7%	-7%	16%[46.1 µM]
CCOC(=O)C1CCCN(Cc2cn(C)nc2-c2ccc3c(c2)OCCO3)C1 (stereo not drawn)	.	21%	-11	?	-5%	.
CS(=O)(=O)N1CCc2cc(C(=O)Nc3ccc(Cl)c(C(F)(F)F)c3)ccc21	?	.	-71*	.	.	?
O=C(Nc1ccc(F)cc1)C(c1ccccc1)N1CCN(CC(=O)N2CCCC2)CC1 (stereo not drawn)	.	?	42	?	?	.
Cc1ccc(NC(=O)c2ccc(NCc3ccc(F)cc3)nc2)cc1	8%	-4%	-105*	?	19%	21%[46.1 µM]
Cc1ccccc1NC(=O)C(C)Sc1nnc(CN2CCCC2)n1Cc1ccccc1 (stereo not drawn)	.	.	-36	.	.	.
COc1ccc(-c2c(C#Cc3ccsc3)c3cc(-c4ccc(C(N)=O)cc4)ccc3n2C)cc1	.	7.1µM*	?	.	.	.
O=C(CSc1nnc(Cn2nnc(-c3ccccc3)n2)n1-c1ccccc1)Nc1ccccc1	-10%	?	0	?	?	?
CSc1cccc(NC(=O)C(C)C)c1	19%	-6%	-8	-2%	17%	1%
COc1ccc([C@@H]2Sc3cc(OC)ccc3N(CCN(C(C)C)C(C)C)C(=O)[C@H]2OC(C)=O)cc1	?	?	11	?	12µM*	?
CCOC(=O)c1c2c(n(-c3ccc(OC)cc3)c1C)C(=O)C(=O)c1ccccc1-2	2.2µM*	7.9µM*	.	.	.	?
C[C@@]12CCC=C[C@H]1[C@H](c1ccc(C(F)(F)F)cc1)N(Cc1ccccc1)C2=O	.	-11%	-26	10µM*	?	.
CCCCN(CCCNC(=O)Cn1nc(CC)n2c(cc3sc(C)cc32)c1=O)Cc1ccccc1	.	8.9µM*	-25	36%	?	.
O=C(CN1CCN(c2ccc(F)cc2)CC1)Nc1ccc(S(=O)(=O)N2CCOCC2)cc1	?	-12%	78	18%	-13%	2%[46.1 µM]
COc1ccc(OC)c(-n2c(SCC(=O)Nc3cc(C)on3)nnc2-c2c[nH]c3ccccc23)c1	.	-1%	13	4.7µM*	.	.
